Hits are enriched below; roughly 15% of the tested compounds scored in any of these assays.
RORg inh = inhibitors of mouse ROR gamma transcriptional activity. AID 2551. 310,000 tested, 5.4% active. Potency, µM (doses to about 53.6 µM), without a hit: at the highest dose activity change, negative = inhibition, actives largely listed as inhibitors. P51450. Drosophila S2 Gal4-RORgamma UAS-luciferase reporter, 20 h; note: nearly all actives have a fitted effect of over 60% in size
Target sequence (P51450 whole entry, looked up, the tested form may be a part): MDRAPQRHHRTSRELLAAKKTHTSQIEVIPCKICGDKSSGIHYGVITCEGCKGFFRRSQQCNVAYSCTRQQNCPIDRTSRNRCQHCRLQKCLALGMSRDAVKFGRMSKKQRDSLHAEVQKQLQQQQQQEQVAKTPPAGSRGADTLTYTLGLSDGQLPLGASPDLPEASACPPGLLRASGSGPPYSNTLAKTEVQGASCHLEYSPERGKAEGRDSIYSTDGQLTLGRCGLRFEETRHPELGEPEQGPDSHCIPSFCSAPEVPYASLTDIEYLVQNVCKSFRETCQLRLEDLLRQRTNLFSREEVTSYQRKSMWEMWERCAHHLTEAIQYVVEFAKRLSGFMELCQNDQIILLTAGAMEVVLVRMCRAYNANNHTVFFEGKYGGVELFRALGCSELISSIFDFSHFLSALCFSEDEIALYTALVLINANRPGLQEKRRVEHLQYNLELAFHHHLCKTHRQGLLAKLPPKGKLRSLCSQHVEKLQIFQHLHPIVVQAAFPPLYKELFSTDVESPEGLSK
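Read-out: Photinus luciferase luminescence; inhibitors lower reporter signal. Insect Schneider cells with Gal4-ROR gamma fusion under metallothionein promoter, UAS reporter; 700 uM final copper sulfate induction, 20 hr, ambient temperature.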
ELG1 repair inh = ELG1-dependent DNA repair inhibition; HEK293T ELG1-luciferase reporter, luminescence, 16 h; DNA damage induced by 5-fluorouridine; Potency, µM (top dose mostly 46.1 µM), without a hit: at the highest dose activity change, negative = inhibition, hits mostly inhibitors; 330,000 tested, 2.3% active; note: nearly all actives have a fitted effect of over 55% in size
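HEK293T cells expressing luciferase-tagged ELG1 (2,000/well) received 5-Fluorouridine plus compound or DMSO for 16 hr at 37 °C. Luciferase was read by ONE-Glo luminescence after 30 min at room temperature.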
TDP1 cell CPT = growth inhibition of DT40 Tdp1-/-;hTDP1 cells with camptothecin (screen for TDP1 inhibitors) | Potency, µM (highest dose often 46.2 µM), without a hit: at the top dose activity change, negative = growth inhibition, usual class: inhibitors | 420,000 tested, 12% active | chicken DT40 Tdp1-/-;hTDP1 cells + 20 nM CPT, ATP luminescence, 48 h; note: nearly all actives have a fitted effect of over 55% in size
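Chicken DT40 Tdp1-/- cells complemented with human TDP1, 400 cells/well, exposed to compounds plus 20 nM camptothecin for at least 48 h at 37 C; viability read as ATP content by CellTiter-Glo luminescence.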
TDP1 cell noCPT = qHTS for Inhibitors of human tyrosyl-DNA phosphodiesterase 1 (TDP1): qHTS in cells in absence of CPT; DT40 Tdp1-/- hTDP1 cells, no CPT, ATP luminescence, 48 h; Potency, µM (top dose mostly 46.2 µM), without a hit: at the highest dose activity change, negative = growth inhibition, hits mostly inhibitors; 420,000 tested, 15% active; AID 686978, 2013; note: nearly all actives have a fitted effect of over 55% in size
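Cells were dispensed at 400 per well, compounds added by pin tool, plates incubated ≥48 hr at 37 °C, then CellTiter-Glo added for 30 min at room temperature before luminescence reading. Line: DT40 Tdp1-/- complemented with hTDP1; camptothecin omitted.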
VP16 counter = inhibits Gal4-VP16 luciferase reporter, ROR gamma counter-screen | 310,000 tested, 3.5% active | Drosophila S2 Gal4-VP16 UAS-luciferase, luminescence, 20 h | Potency, µM (highest dose often 53.6 µM), without a hit: top-dose activity, negative = inhibition, hits mostly inhibitors | AID 2546;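 note: Gal4-VP16 expression switched on by copper sulfate through the metallothionein promoter; nearly all actives have a fitted effect of over 50% in size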
12-LOX inh = ALOX12 (human) lipoxygenase inhibition | Potency, µM (top dose mostly 108 µM), for inactives: at the top dose activity change, negative = inhibition, actives largely listed as inhibitors | 580,000 tested, 1.1% active | P18054 | purified 12hLO, xylenol orange hydroperoxide absorbance | AID 1671190
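Purified human 12hLO (150 nM final) in 25 mM Hepes, 0.01% Triton X-100, pH 7.0 was preincubated 15 min at room temperature with compound. Then 40 uM arachidonic acid was added, 30 min. Hydroperoxide was read by Fe-XO absorbance ratio 573/405 nm.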
* marks the source's active call; other numbers are inactive results; ? = inconclusive; . = no result given; [ ] = another dose, or the depositor's remark. Calls come from the whole dose curve; as a rule, active = well fitted curve in the direction sought with a large enough effect; inconclusive = small, poorly fitted or top-dose-only effect, or another doubt; inactive = no such curve, though single readings can be large; an effect the other way counts as inactive or inconclusive. % is set by controls: 0 for no effect and ±100 for the full control effect; potency is the fitted concentration of half-maximal effect.

SMILES	RORg inh	ELG1 repair inh	TDP1 cell CPT	TDP1 cell noCPT	VP16 counter	12-LOX inh
O=C(CSc1ccc2nc(-c3ccccc3)cn2n1)Nc1ccccc1	.	.	?	26µM*	.	-22%
CCn1c(=S)[nH]c2cc(Cl)ccc21	5.6µM*	?	3%	-1%	25µM*	-6%
Cc1ccc(C)c(NCC(=O)NNC(=S)Nc2ccccc2)c1	?	7%	12%	17%	?	-14%
CCOc1ccc(CNC(=O)c2ccc(NC(=O)c3nsc4ccccc34)cc2)cc1	.	.	?	-16%	.	-15%
Cc1c(-c2cccc(Cl)c2)nc2ccccc2c1C(=O)NC1CCCCCCCCCCC1	.	.	.	.	.	-15%
Nc1nnnn1NCc1cc(Cl)ccc1OCc1ccccc1Cl	.	.	.	.	.	-39%
COc1ccc(/C=C(/C(=O)Nc2ccccc2C(=O)N2CCCC2)c2ccccc2)cc1	35%	23µM*	?	?	-4%	0%
CC(=O)N/C(N)=N/c1nc2cc(C)ccc2o1	11µM*	?	-3%	-15%	?	218%
CCOC(=O)c1ccc(N2C(=O)c3n[nH]c(-c4cccs4)c3C2c2cccc(OC)c2)cc1 (stereo not drawn)	.	.	26µM*	10µM*	.	-9%
CC1CCC(NC(=O)c2cccc(S(=O)(=O)N3CCN(c4ccc(F)cc4)CC3)c2)CC1 (stereo not drawn)	.	?	?	9.2µM*	.	3%
Cc1cc(OCC(=O)Nc2ccc(NC(=O)C3CC3)cc2C(F)(F)F)ccc1Cl	.	.	.	.	.	15%
COc1cccc(S(=O)(=O)N2C[C@@H](F)C[C@H]2C(=O)N2CCCCC2)c1	.	.	.	.	.	27%
FC(F)(F)c1ccccc1Cc1c(-c2ccco2)nc2ccc(Cl)cn12	.	.	?	?	.	199%
CCOc1ccc(OCCN2C(=O)c3ccccc3C2=O)cc1	-25%	8.2µM*	-4%	3%	?	.
O=C(NCc1coc(-c2cccs2)n1)c1ccccc1Br	.	.	.	.	.	5%
Cc1nnsc1C(=O)NNS(=O)(=O)c1cc(C(F)(F)F)cc(C(F)(F)F)c1	11µM*	1%	3%	-19%	19%	160%
COC(=O)CC(=O)CSc1nc(C)cc(C)c1C#N	-1%	5%	29µM*	?	4%	0%
Cc1ccc(C)c(S(=O)(=O)Nc2nc3ccccc3nc2NCc2ccccc2)c1	.	.	.	.	.	-39%
COc1ccccc1CCn1cnc(-c2cccc(Br)c2)c1C(C)C	.	.	.	.	.	-21%
O=C(Nc1ccc(N2CCN(C(=O)c3cccs3)CC2)cc1)c1ccc([N+](=O)[O-])o1	13µM*	?	.	.	?	77%
Cc1nn2c(c1-c1ccccc1OCc1ccccc1)N(Cc1cccc(O)c1)CCC2	.	.	.	.	.	3%[176 µM]
CCOc1ccc(C(=O)Nc2cccc(-c3cc4ccccc4oc3=O)c2)cc1[N+](=O)[O-]	-4%	?	23µM*	23µM*	-10%	-3%
CCOC(=O)C(=CNNc1ccccc1)C(=O)OCC	12%	6.5µM*	4.6µM*	16µM*	10%	?
Cc1cccc(C)c1NC(=O)C1(C)CSCC(=O)N1Cc1cccc(F)c1 (stereo not drawn)	.	.	13%	-14%	.	?
Cc1ccc(-c2nc(-c3ccccn3)no2)cc1Cl	3.5µM*	?	?	12µM*	5.6µM*	7%
SMILES	RORg inh	ELG1 repair inh	TDP1 cell CPT	TDP1 cell noCPT	VP16 counter	12-LOX inh
CCCCN(CCCNC(=O)c1cc(Nc2ccc(OC)c(OC)c2)nc2ccccc12)Cc1ccccc1	.	.	16µM*	21µM*	.	?
COc1ccc(CNC(=O)C2CCN(S(=O)(=O)c3ccccc3)CC2)cc1	-13%	-16%	-1%	-2%	0%	-5%
CC1=CC(C)(C)N(S(=O)(=O)c2ccc(C)cc2)c2ccc(C)cc21	?	-2%	5.8µM*	18µM*	-7%	5%
CCOc1cc(C(=S)N2CCC(O)CC2)ccc1OS(=O)(=O)c1ccc(Br)cc1	30%	?	?	18µM*	-2%	?
Cn1cnnc1SCC(=O)Nc1ccc2nc(SCc3ccccc3)sc2c1	28%	?	?	?	-6%	157%
CC(C)NC(=O)c1ccc(CN2CCC(Cc3ccccc3)CC2)cc1	3%	-24%	-3%	-14%	2%	0%
CC(NC(=O)C1CC1)C1CC2CCC1C2 (stereo not drawn)	.	.	.	.	.	32%
CC1(C(=O)NCc2ccc(F)c(F)c2)Cc2c(-c3ccccc3)ccnc2O1 (stereo not drawn)	.	.	10µM*	6.5µM*	.	.
O=C(O)CC1(CC(=O)N2CC[C@H]3NC(=O)N(c4ccc(F)cc4)C(=O)[C@H]32)CCCC1	.	.	.	.	.	-5%[176 µM]
CSc1ccc(CCNC(=O)c2ccc(CS(=O)(=O)c3ccc(Br)cc3)o2)cc1	.	.	23µM*	21µM*	.	2%
CCCCc1ccc(NC(=S)Nc2cccnc2)cc1	13µM*	1%	0%	-18%	13µM*	?
O=C(COc1ncnc2c(Cl)cc(Cl)cc12)Nc1cccc(Cl)c1	.	.	.	.	.	-13%
COCC(=O)N1CCN(C(=O)Cc2ccc(N3CCCC3=O)cc2)CC1	.	.	.	.	.	14%
O=C(CCCCn1c(=O)c2ccccc2n(CC(=O)Nc2ccc(F)cc2F)c1=O)NCc1ccccc1Cl	.	.	-10%	-19%	.	-18%
Cc1cccc(N2C(=O)CS(=O)(=O)C23C(=O)N(Cc2c(F)cccc2Cl)c2ccccc23)c1 (stereo not drawn)	.	.	21µM*	23µM*	.	-10%
CC(=O)c1cc(-c2ccc(F)cc2)n(CCC(=O)NCc2ccccc2C)c1C	.	.	16µM*	?	.	-29%
COc1ccccc1CNC(=O)C1CCN(S(=O)(=O)c2ccc3c(c2)C(C)(C)C(=O)N3C)CC1	29%	26%	?	?	4%	3%
Cc1ccccc1N(CC(=O)Nc1ccc(F)cc1)S(C)(=O)=O	26%	0%	-5%	12%	-3%	-11%
O=C(N/N=C/c1cccc([N+](=O)[O-])c1)C1COc2ccccc2O1 (stereo not drawn)	16%	-4%	24%	-16%	10%	-5%
COc1ccc(OC)c(CCNC(=O)Cn2ccc3cc(S(=O)(=O)N4CCCCC4)ccc32)c1	.	.	?	7.3µM*	.	-2%
CCS(=O)(=O)N1CCC(c2ncc(C)n2C(C)C)C1 (stereo not drawn)	.	.	.	.	.	20%

Screening results as filed in PubChem BioAssay.
